We go through 20 compounds from PubChem BioAssay.

A number with no mark means an inactive call. For some of these results: Measured potencies and affinities stand elsewhere. Calls of active or inactive are those of the source. Unless noted, no rule for the calls is given here.

The term inhibition denotes the drop in the measured response relative to a control, in per cent.

Assay [1] can be described thus: antimalarial activity against Dd2 strain (AID 2302;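 active = growth inhibition above 50% at the single 2 µM test dose, taken to imply half-maximal potency below 2 µM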;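 also: 0% = DMSO untreated growth and 100% = chloroquine plus artemisinin killed control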). The note with it: P. falciparum Dd2 in RBCs, LDH growth readout, 72 h; at 2 µM; active compounds read high.
Assay [2] can be described thus: HepG2 cytotoxicity, primary screen, cytotoxicity control for P. falciparum antimalarial project, cell-based, ATP luminescence (AID 2303;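 active = inhibition above 50%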;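 also: 0% = DMSO wells and 100% = digitonin-killed cells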). The note with it: HepG2 viability, 24-48 h, at 10 µM, active compounds read high.
Assay [3] deals with L-lactate dehydrogenase (Plasmodium falciparum (isolate CDC / Honduras)) (UniProt Q27743). Description: PfLDH activity inhibition – cell lysate, 3D7 strain, counter-screen for P. falciparum growth inhibition project (AID 2304).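 Also: 0% = vehicle and 100% = reference inhibitor.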 The note with it: P. falciparum 3D7 crude extract, LDH APAD/NBT absorbance; at 2 µM; active compounds read high. For orientation: Counterscreens check selectivity or assay interference.

Assay [4] in a line: inhibition of 3D7 malaria parasite growth – strain 3D7 (AID 2306).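 Also: 0% = DMSO wells and 100% = chloroquine plus artemisinin control wells.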 The note with it: P. falciparum 3D7 erythrocytic growth, LDH absorbance, 72 h; at 2 µM; active compounds read high.
Assay [5] deals with Calcium-dependent protein kinase 1 (Plasmodium falciparum (isolate 3D7)) (UniProt P62344). Description: PfCDPK1 kinase inhibitors, biochemical, TCAMS library (AID 1159585; cut-off not given, nearly all actives have IC50 up to about 0.98 µM;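 also: inhibitors leave more ATP so luminescence rises with inhibition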). The note with it: recombinant PfCDPK1, Kinase-Glo ATP depletion luminescence. (Kinase-Glo measures the ATP left after a reaction by luminescence.)
For assay [6], the target named is Plasmodium falciparum protein kinase 6 (PK6, PF3D7_1337100) (UniProt Q8IDW1). As to the kind of experiment: PfPK6 kinase inhibitors, biochemical, TCAMS library (AID 1159586). The note with it: recombinant PfPK6, Kinase-Glo ATP depletion luminescence.
Assay [7] addresses Protein kinase 7 (PK7), Plasmodium falciparum 3D7 (PF3D7_0213400) (UniProt Q7YTF7). As to the kind of experiment: inhibition of Plasmodium PK7 catalytic activity – biochemical, TCAMS antimalarial set, Kinase-Glo luminescence (AID 1159587). The note with it: recombinant PfPK7, Kinase-Glo ATP depletion luminescence.
In assay [8] the target is Calcium-dependent protein kinase 4 (Plasmodium falciparum (isolate 3D7)) (UniProt Q8IBS5). Description: PfCDPK4 kinase inhibitors, biochemical, TCAMS library (AID 1159588; cut-off not given, nearly all actives have IC50 up to about 0.91 µM). The following applies: recombinant PfCDPK4, Kinase-Glo ATP depletion luminescence.
Sequence of Calcium-dependent protein kinase 4 (Plasmodium falciparum (isolate 3D7)) (Q8IBS5 whole entry, looked up): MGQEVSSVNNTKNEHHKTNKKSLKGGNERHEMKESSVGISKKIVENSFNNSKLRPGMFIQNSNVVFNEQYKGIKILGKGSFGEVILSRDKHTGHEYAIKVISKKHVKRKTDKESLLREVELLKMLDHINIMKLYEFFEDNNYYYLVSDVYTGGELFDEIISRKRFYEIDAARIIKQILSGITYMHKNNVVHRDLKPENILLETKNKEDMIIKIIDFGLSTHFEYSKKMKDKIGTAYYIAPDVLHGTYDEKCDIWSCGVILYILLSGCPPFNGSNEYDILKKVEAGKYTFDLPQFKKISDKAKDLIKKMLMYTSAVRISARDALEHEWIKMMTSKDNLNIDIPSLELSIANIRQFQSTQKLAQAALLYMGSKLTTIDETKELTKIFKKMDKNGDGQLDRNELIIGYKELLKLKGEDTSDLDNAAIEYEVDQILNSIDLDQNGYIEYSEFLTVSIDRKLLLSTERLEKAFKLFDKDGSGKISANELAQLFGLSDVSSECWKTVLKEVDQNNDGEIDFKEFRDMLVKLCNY

Sequence of Protein kinase 7 (PK7), Plasmodium falciparum 3D7 (PF3D7_0213400) (Q7YTF7 1-343): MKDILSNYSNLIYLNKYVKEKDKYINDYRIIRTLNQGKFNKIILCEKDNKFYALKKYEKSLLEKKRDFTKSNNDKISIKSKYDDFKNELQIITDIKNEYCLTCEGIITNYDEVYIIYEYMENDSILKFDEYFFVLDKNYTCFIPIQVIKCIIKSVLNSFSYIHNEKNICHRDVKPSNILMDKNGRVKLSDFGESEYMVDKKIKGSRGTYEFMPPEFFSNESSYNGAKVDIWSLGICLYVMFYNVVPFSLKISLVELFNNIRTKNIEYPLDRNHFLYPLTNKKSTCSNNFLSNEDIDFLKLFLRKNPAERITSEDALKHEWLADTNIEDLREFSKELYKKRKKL
Sequence of Calcium-dependent protein kinase 1 (Plasmodium falciparum (isolate 3D7)) (P62344 whole entry, looked up): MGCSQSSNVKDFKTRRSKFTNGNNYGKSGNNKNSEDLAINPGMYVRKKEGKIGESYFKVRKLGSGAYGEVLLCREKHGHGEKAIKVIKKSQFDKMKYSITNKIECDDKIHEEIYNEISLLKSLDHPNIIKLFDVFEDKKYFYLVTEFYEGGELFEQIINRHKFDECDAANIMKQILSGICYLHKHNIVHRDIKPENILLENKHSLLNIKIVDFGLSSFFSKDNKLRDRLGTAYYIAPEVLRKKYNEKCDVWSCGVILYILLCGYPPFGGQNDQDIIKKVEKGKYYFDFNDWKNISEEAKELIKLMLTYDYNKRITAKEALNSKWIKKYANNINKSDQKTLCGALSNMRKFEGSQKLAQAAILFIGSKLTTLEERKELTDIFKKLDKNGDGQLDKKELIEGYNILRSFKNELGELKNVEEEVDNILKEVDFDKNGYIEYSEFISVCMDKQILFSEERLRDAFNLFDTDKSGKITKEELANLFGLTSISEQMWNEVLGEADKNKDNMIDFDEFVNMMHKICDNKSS
Sequence of L-lactate dehydrogenase (Plasmodium falciparum (isolate CDC / Honduras)) (Q27743 whole entry, looked up): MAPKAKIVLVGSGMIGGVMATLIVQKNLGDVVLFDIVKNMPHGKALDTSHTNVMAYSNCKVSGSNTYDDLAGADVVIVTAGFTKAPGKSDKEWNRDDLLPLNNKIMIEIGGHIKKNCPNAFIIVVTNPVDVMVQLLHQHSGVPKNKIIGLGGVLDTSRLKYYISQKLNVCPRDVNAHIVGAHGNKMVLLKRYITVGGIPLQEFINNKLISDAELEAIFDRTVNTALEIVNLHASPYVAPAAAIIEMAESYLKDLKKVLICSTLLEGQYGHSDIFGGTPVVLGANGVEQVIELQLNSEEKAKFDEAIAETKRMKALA
Sequence of Plasmodium falciparum protein kinase 6 (PK6, PF3D7_1337100) (Q8IDW1 1-305): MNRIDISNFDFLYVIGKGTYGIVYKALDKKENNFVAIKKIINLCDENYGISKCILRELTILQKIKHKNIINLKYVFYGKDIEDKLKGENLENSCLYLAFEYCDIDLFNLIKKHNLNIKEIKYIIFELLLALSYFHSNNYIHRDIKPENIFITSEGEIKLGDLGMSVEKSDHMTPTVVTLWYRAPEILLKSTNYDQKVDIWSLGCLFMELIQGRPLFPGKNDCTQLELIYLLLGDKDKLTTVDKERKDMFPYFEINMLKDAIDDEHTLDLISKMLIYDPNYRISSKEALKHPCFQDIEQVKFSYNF

For `CC1(C)C=C(c2ccncc2)c2cc(Cl)ccc2O1`, the growth inhibition is 22% in assay [1] and 97% (active) in assay [4]. In addition, the values for the inhibition in assay [2] and in assay [3] were -4% and 1%, respectively. Besides, the outcome in assay [5], in assay [6], in assay [7] and in assay [8] was inactive.

For `COc1c(C)[nH]c(C)c(-c2ccc(Oc3cccc(C(F)(F)F)c3)cc2)c1=O`, the growth inhibition was 96% (active) in assay [1] and 98% (active) in assay [4]. In addition, the inhibition in assay [2] was 40%; in assay [3], 3%. In addition, the outcome in assay [5], in assay [6], in assay [7] and in assay [8] was inactive.

For the compound `O=C(Nc1cccc(CN2CCN(Cc3ccc(O)cc3)CC2)c1)c1cc2ccccc2o1`, the growth inhibition in assay [1] was 12%; in assay [4], 81% (active). The inhibition in assay [2] was 8%; in assay [3] it was -3%. Also, the result in assay [5], in assay [6], in assay [7] and in assay [8] was inactive.

As for `O=C(CCc1cnc[nH]1)Nc1cccc(-c2ccc(-c3nc4ccc(F)cc4[nH]3)s2)c1`, the growth inhibition in assay [1] is 69% (active); in assay [4], 101% (active). For the same compound, the results for the inhibition in assay [2] and in assay [3] were 17% and -3%, respectively. Also, the outcome in assay [5], in assay [6], in assay [7] and in assay [8] was inactive.

As to `COc1ccc2ncc(OC)c(CCN3CC[C@@H](NCc4ccc5c(n4)NC(=O)CS5)[C@H](O)C3)c2n1`, the growth inhibition in assay [1] is 99% (active); in assay [4], 94% (active). In addition, the figures for the inhibition in assay [2] and in assay [3] were 21% and 4%, respectively. Also, the result in assay [5], in assay [6], in assay [7] and in assay [8] was inactive.

As for `Clc1cc(Cl)c2c(c1)C(NCCCNc1nc3ccccc3[nH]1)CCO2` (stereo not given), the growth inhibition in assay [1] is 31%; in assay [4], 101% (active). Further, the inhibition in assay [2] was 28%; in assay [3], -4%. Further, the result in assay [5], in assay [6], in assay [7] and in assay [8] was inactive.

As for `CC(C)Sc1nc2c(c(=O)n1Cc1ccco1)C1(CCCC1)Cc1ccccc1-2`, the growth inhibition in assay [1] is 10%; in assay [4], 98% (active). In addition, the inhibition in assay [2] was 8%; in assay [3], 4%. Besides, the outcome in assay [5], in assay [6], in assay [7] and in assay [8] was inactive.

Take `COc1ccc2nccc([C@@H](O)CN3CCC(NCc4ccc5c(c4)sc(=O)n5C)CC3)c2c1`: the results for the growth inhibition in assay [1] and in assay [4] were 72% (active) and 100% (active), respectively. The inhibition in assay [2] was 10%; in assay [3] it was -6%. For the same compound, the outcome in assay [5], in assay [6], in assay [7] and in assay [8] was inactive.

Consider `Cc1cc(NCCC(=O)NCCOc2ccccc2)nc(NCCOc2ccccc2)n1`, for which the growth inhibition in assay [1] is 20%; in assay [4], 92% (active). The inhibition in assay [2] was 8%; in assay [3] it was 0%. Further, the outcome in assay [5], in assay [6], in assay [7] and in assay [8] was inactive.

`Cc1ccc(S(=O)(=O)N(CCCN2CCN(C)CC2)Cc2csc(-c3ccc(CNCc4ccccc4)cc3)n2)cc1`: the results for the growth inhibition in assay [1] and in assay [4] were 90% (active) and 97% (active), respectively. In addition, the inhibition in assay [2] is 15%; in assay [3] it was 3%. Further, the outcome in assay [5], in assay [6], in assay [7] and in assay [8] was inactive.

Take `CC(Cc1ccc(OCc2ccccc2)cc1)Nc1nc2ccccc2c(=O)[nH]1` (stereo not given): the growth inhibition is 96% (active) in assay [1] and 98% (active) in assay [4]. The figures for the inhibition in assay [2] and in assay [3] were 2% and -1%, respectively. Further, the outcome in assay [5], in assay [6], in assay [7] and in assay [8] was inactive.

Regarding `Cc1cccc(CNc2ncc(C)c(NCCC(=O)Nc3ccccc3)n2)c1`, the results for the growth inhibition in assay [1] and in assay [4] were 10% and 81% (active), respectively. Further, the inhibition in assay [2] is 18%; in assay [3], 5%. The outcome in assay [5], in assay [6], in assay [7] and in assay [8] was inactive.

With `Cc1cc(N2CCOCC2)nc2ccc(NC(=O)c3cccc([N+](=O)[O-])c3)cc12`, the growth inhibition was 37% in assay [1] and 97% (active) in assay [4]. The inhibition in assay [2] and in assay [3] was 0% each time. For the same compound, the outcome in assay [5], in assay [6], in assay [7] and in assay [8] was inactive.

For `Cc1cc(N[C@@H](Cc2ccccc2)C(=O)NCc2cccs2)nc(NCCc2cccnc2)n1`, the growth inhibition in assay [1] is 38%; in assay [4], 84% (active). The values for the inhibition in assay [2] and in assay [3] were 10% and -4%, respectively. Also, the outcome in assay [5], in assay [6], in assay [7] and in assay [8] was inactive.

Take `Cc1ccc(C2CCN(CCCCNC(=O)c3ccc(-c4ccc(C(F)(F)F)cc4)cc3)CC2)c(O)c1`: the growth inhibition in assay [1] was 49%; in assay [4], 100% (active). Also, the inhibition in assay [2] was 92% (active); in assay [3] it was -2%. Besides, the outcome in assay [5], in assay [6], in assay [7] and in assay [8] was inactive.

As to `COc1ccc(Cl)cc1N1CCN(CCCNC(=O)c2ccc(-c3nc4ccc(C(F)(F)F)cc4[nH]3)c(C)c2)CC1`, the growth inhibition in assay [1] is 14%; in assay [4], 95% (active). Also, the inhibition is 6% in assay [2] and -2% in assay [3]. The outcome in assay [5], in assay [6], in assay [7] and in assay [8] was inactive.

On to `Cc1cccc2[nH]c(-c3cccc(-c4ccc(NC(=O)Cc5ccon5)cc4)c3)nc12`, for which the values for the growth inhibition in assay [1] and in assay [4] were 38% and 87% (active), respectively. Further, the inhibition in assay [2] was 34%; in assay [3] it was 2%. The outcome in assay [5], in assay [6], in assay [7] and in assay [8] was inactive.

As for `CC(=O)Nc1ccc(C(=O)Nc2ccc(-c3cccc(-c4nc5c(C)cccc5[nH]4)c3)cc2)cn1`, the growth inhibition in assay [1] was 74% (active); in assay [4], 99% (active). Besides, the figures for the inhibition in assay [2] and in assay [3] were 36% and -7%, respectively. The outcome in assay [5], in assay [6], in assay [7] and in assay [8] was inactive.

Regarding `COc1cc(NC(=O)N2CCc3ccc(OCCN4CCCCC4)cc32)cc(C(F)(F)F)c1`, the growth inhibition in assay [1] is 93% (active); in assay [4], 101% (active). Also, the inhibition in assay [2] is 9%; in assay [3], 6%. In addition, the outcome in assay [5], in assay [6], in assay [7] and in assay [8] was inactive.

As to `CC1(C)N=C(N)N=C(N)C1c1ccc(Cl)cc1` (stereo not given), the growth inhibition was -2% in assay [1] and 96% (active) in assay [4]. The inhibition in assay [2] is 16%; in assay [3], 1%. Moreover, the outcome in assay [5], in assay [6], in assay [7] and in assay [8] was inactive.
